Source: PubChem BioAssay (The Scripps Research Institute Molecular Screening Center)
Most compounds without a hit are left out; they make up all but 3.5% or so of the library.
FBW7 activator: FBW7 E3 ligase activators, primary screen, biochemical, AlphaScreen, human. AID 1259310, 2017. normalized activity (activation), % at 26.1 µM. AlphaScreen FBW7–phospho-cyclin E peptide binding, activator screen. F-box/WD repeat-containing protein 7 (Homo sapiens), Q969H0. hit rate 0.13% among 650,000; in the data active = normalized activity above about 1.9%;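 also: purified mutant Fbw7 with reduced substrate affinity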
Target sequence (Q969H0 whole entry, looked up): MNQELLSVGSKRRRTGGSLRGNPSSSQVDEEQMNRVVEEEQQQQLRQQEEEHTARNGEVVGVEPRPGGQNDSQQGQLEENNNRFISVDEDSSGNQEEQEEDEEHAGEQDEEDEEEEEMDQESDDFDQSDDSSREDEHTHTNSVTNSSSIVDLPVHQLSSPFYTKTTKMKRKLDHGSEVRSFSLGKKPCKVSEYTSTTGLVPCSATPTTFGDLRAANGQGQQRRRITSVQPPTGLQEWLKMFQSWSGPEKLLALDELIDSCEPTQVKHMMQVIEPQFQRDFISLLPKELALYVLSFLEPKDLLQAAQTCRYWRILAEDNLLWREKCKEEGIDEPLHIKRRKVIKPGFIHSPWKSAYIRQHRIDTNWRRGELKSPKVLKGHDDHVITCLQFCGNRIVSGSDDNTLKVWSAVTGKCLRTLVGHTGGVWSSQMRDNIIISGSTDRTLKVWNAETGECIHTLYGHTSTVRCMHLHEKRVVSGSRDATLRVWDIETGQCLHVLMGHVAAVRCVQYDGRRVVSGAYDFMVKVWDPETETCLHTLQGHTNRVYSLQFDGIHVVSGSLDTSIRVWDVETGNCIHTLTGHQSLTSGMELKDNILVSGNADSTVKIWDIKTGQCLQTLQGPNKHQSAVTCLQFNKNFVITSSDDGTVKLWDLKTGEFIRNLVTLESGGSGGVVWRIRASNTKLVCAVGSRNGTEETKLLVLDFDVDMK
MITF inh: MITF inhibitors, primary screen, biochemical, AlphaScreen, human | Microphthalmia-associated transcription factor (Homo sapiens), O75030 | AlphaScreen MITF homodimerization, bead proximity signal | inhibition, % at 2.6 µM | hit rate 0.91% among 650,000 | AID 1259374, 2018; in the data active = inhibition above about 50%;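 also: 0% = vehicle wells with protein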
GPR151 ag: activators of human GPR151, primary screen, cell-based, PathHunter beta-arrestin, luminescence | hit rate 1% among 650,000 | G-protein coupled receptor 151 (Homo sapiens), Q8TDV0 | PathHunter beta-arrestin GPR151 cells | activation, % at 11.2 µM | AID 1508602, 2020; in the data active = activation above about 4.9%;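 also: 0% = median of compound wells and 100% = cells with positive control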
TEAD-YAP block: TEAD-YAP interaction inhibition, primary screen, TEAD-YAP interaction inhibitor project, luminescence, HEK-TIYL cells; inhibition, % at 9.12 µM; hit rate 1.4% among 640,000; AID 1259422, 2018; TEAD-Gal4/YAP UAS-luciferase luminescence; in the data active = inhibition above about 32%;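 also: 0% = median of test compound wells and 100% = reference inhibitor wells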
MITF inh conf: MITF inhibitors, retest of hits, confirmation, biochemical, AlphaScreen, triplicate | shares compounds with MITF inh | AlphaScreen MITF homodimerization, biotin/His-MITF beads | inhibition, % at 2.6 µM | hit rate 16% among 4,700 | AID 1259372, 2018;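 active = inhibition above a cutoff derived from the DMSO control wells, cut at about 28% in these data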;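 also: 0% = MITF dimer wells with DMSO only; inhibitors lower the bead chemiluminescence by keeping MITF from dimerizing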
AlphaScreen DR: AlphaScreen optical interference compounds, dose response, counter-screen, biochemical, HTS; shares compounds with MITF inh; AlphaScreen optical interference counterscreen, cell-free; IC50, µM; hit rate 6% among 480; AID 1259373, 2018; call rule not given here
AlphaScreen intf2: AlphaScreen optical interference compounds, counter-screen for MITF inhibitor project, biochemical, triplicate; AID 1259376, 2018; LysRS AlphaScreen counterscreen, signal interference; hit rate 7.6% among 4,700; inhibition, % at 2.6 µM; shares compounds with MITF inh;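 active = inhibition above a cutoff derived from the DMSO control wells, cut at about 30% in these data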
The depositor's hits bear a star; . = no result shown.

SMILES	FBW7 activator	MITF inh	GPR151 ag	TEAD-YAP block	MITF inh conf	AlphaScreen intf2	others
CCn1c2ccccc2c2cc(CN3CCN(Cc4ccccc4Br)CC3)ccc21	-0.2	75.7*	-0.4	-0.2	16.0	16.4
Cc1cc(NC(=O)c2ccc(Br)cc2)ccc1O	0.0	75.1*	-0.4	80.0*	16.7	14.1
COc1cc(OC)cc(C(=O)N2CCN(Cc3ccco3)CC2)c1	0.5	58.8*	-2.1	1.6	2.9	16.3
Cc1ccc(C(=O)/C=C/Nc2ccccc2O)cc1	-0.1	-30.8	-1.9	4.2	.	.
COc1cc(Cl)ccc1NC(=O)c1nn2c(C(F)(F)F)cc(-c3ccc(Br)cc3)nc2c1Cl	-0.1	-9.5	-1.1	-15.1	.	.
O=C(c1ccccc1F)N1CCN(C2CCN(Cc3ccccc3)CC2)CC1	-0.1	60.8*	0.1	5.3	9.2	17.9
O=C(CCn1cnc2ccccc2c1=O)N1CCN(Cc2csc(-c3ccccc3)n2)CC1	-0.1	-4.0	-0.3	21.1	.	.
CCOC(=O)N1CCN(c2nc(C)nc3sc(C)cc23)CC1	-0.1	54.3*	-0.4	6.4	4.9	20.8
CC1CN(Cc2ccc(OCCO)cc2)Cc2cc(Cl)ccc2O1 (stereo not drawn)	0.1	-20.5	0.6	4.6	.	.
COc1ccc(C2=CC(=O)Nc3ccccc3S2)cc1	0.7	9.7	-1.0	-45.7	.	.
Nc1nccc(-c2ccc3nc(C4COc5ccc(CC(=O)NCc6cccnc6)cc5C4)[nH]c3c2)n1 (stereo not drawn)	-0.1	10.2	0.5	-6.2	.	.
CCN=c1scc(-c2ccc(Br)s2)n1/N=C/c1ccccn1	-0.4	16.4	1.8	-17.4	.	.
NC(=O)CCN(CCC(N)=O)S(=O)(=O)c1ccc(Br)cc1	-0.1	-2.1	1.1	1.5	.	.
CC(C)n1c(N2CCC(N3CCOCC3)CC2)nc2c(Nc3ccc4c(c3)OCO4)ncnc21	0.0	17.6	-1.7	-2.2	.	.
CN1CCCN(CC(=O)N2CCc3ccccc32)CC1	-0.6	77.6*	0.8	-3.8	3.8	4.6
O=C(NCc1ccc(F)cc1)C1CC2CCCN2C12C(=O)Nc1ccccc12 (stereo not drawn)	0.0	0.6	2.3	0.8	.	.
Clc1ccccc1CN1CCN(C2CCCCC2)CC1	0.1	65.4*	1.3	-14.6	12.9	15.0
CCOc1ccc(CN2CCN(Cc3ccc(CC)cc3)CC2)cc1	-0.1	74.8*	0.8	11.9	10.6	6.1
N#C/C(=C\c1nn(CCO)c(N)c1C#N)c1ccc(Cl)cc1Cl	0.1	63.3*	-0.3	-1.6	-6.0	-1.1
CCN(CC)C(=O)C1CCCN(c2nccc(NCc3cccc(C(F)(F)F)c3)n2)C1 (stereo not drawn)	0.0	6.7	1.5	17.4	.	.
Cc1cccc(CCNC(=O)CN(C)S(=O)(=O)c2cnc[nH]2)c1	0.0	75.5*	0.4	-1.1	9.9	19.8
COc1ccccc1COCC(O)CNCC1(N2CCCCC2)CCCCC1 (stereo not drawn)	-0.2	68.5*	2.0	5.1	-7.0	-1.8
COc1ccc(-c2cnn3ccc(Nc4ccccc4)nc23)cc1OC	-0.3	-4.5	4.4	-1.0	.	.
COc1cc(C)c2c(c1C=O)Oc1c(c(C)c(O)c3c1C(O)OC3=O)OC2=O (stereo not drawn)	-0.2	74.0*	-2.3	-18.1	83.7*	1.7	AlphaScreen DR=>6.48
CCOC(=O)c1sc(=Nc2ccc(Br)cc2)n(CCO)c1C	-0.1	6.0	-0.1	-7.5	.	.
SMILES	FBW7 activator	MITF inh	GPR151 ag	TEAD-YAP block	MITF inh conf	AlphaScreen intf2	others
COc1cccc(CN2CCN(Cc3ccc(OC)c4ccccc34)CC2)c1OC	-0.1	69.7*	1.7	-3.4	6.5	13.1
COc1ccc(OC)c(NC(=O)CCCOc2ccc(Cl)cc2)c1	-0.1	3.4	0.0	0.3	.	.
Cc1nc(SCC(=O)Nc2cccc(C(F)(F)F)c2)c2c3c(sc2n1)CCC3	0.1	73.8*	-0.8	-9.5	5.5	13.3
CCc1ccc(NC(=O)N2CCCN(Cc3ccc(F)cc3)C2)cc1	0.1	1.9	0.3	1.0	.	.
O=C(COc1ccc(Cl)cc1)NNC(=O)c1ccc(=O)[nH]c1	-0.2	67.5*	-0.4	-1.4	-9.3	-6.9
CC(C)c1cc(C(=O)Nc2ccc(F)cc2)nn1-c1nc2ccccc2s1	-0.1	33.7	1.0	-7.3	.	.
O=C1CSC(=Nc2cccc(Br)c2)N1	0.9	53.1*	0.5	-5.0	-21.2	-7.8
CN(C)CCN(Cc1ccccc1)Cc1ccc([N+](=O)[O-])cc1	0.1	66.3*	0.4	-7.6	4.9	2.1
CCN(CC)c1ccc(NC(=O)c2ccc(C)cc2)cc1	-0.2	6.5	-0.6	-69.5	.	.
COc1ccc(OC)c(NS(=O)(=O)c2ccc(C(C)(C)C)cc2)c1	0.1	14.6	0.6	7.1	.	.
CCOc1cc(/C=C2/SC(=Nc3ccccc3)N(N(C)C)C2=O)ccc1O	-0.2	11.8	-0.6	-10.4	.	.
COc1ccc(C2CC(=O)C3=C(C2)NC(C)=C(C(=O)OCCc2ccccc2)C3c2ccc(Cl)cc2Cl)cc1 (stereo not drawn)	-0.2	1.2	1.1	3.0	.	.
CC1CN(C2CCN(S(=O)(=O)c3ccc(F)cc3)CC2)CC(C)O1 (stereo not drawn)	0.7	56.6*	-0.1	0.5	-0.1	-0.1
COc1ccc(CN2CCN(Cc3ccc(F)cc3)CC2)cc1OCc1ccccc1	0.0	79.2*	-0.1	-5.0	16.2	18.5
COC(=O)c1cccc(NC(=O)CCOc2ccccc2)c1	0.1	51.2*	-0.9	-11.0	-0.3	7.2
O=C(N/N=C/C=C\c1ccco1)c1ccccn1	-0.2	101.3*	-0.1	-56.3	93.9*	69.4*
c1coc(CN2CCN(C3CCCCC3)CC2)c1	0.1	64.0*	0.0	-1.9	7.0	2.1
CCOC(=O)c1c(NC(=O)c2ccc(F)c(F)c2)sc2ccccc12	-0.1	-1.9	0.1	14.5	.	.
CC1(C)OCC([C@H]2O[C@@H]3OC(C)(C)OC3C2OC(=O)Nc2ccc(Cl)c(Cl)c2)O1 (stereo partly drawn)	0.0	-17.9	0.8	3.2	.	.
O=C(NC(=S)Nc1ccc2[nH]c(=O)[nH]c2c1)c1ccccc1Cl	-0.1	99.2*	0.0	-8.8	-9.8	-2.9
CC(Oc1ccc2c(c1)OCO2)C(=O)NNC(=O)Nc1cccc(C(F)(F)F)c1 (stereo not drawn)	0.7	10.7	3.9	10.4	.	.
O=C(Nc1ccc(Oc2ccccc2)cc1)c1ccnc(-c2cccs2)c1	-0.1	56.8*	-1.3	6.2	53.3*	-6.2	AlphaScreen DR=>6.71
